Screening results as filed in PubChem BioAssay.
Many of the other results were omitted from the sample, so hits are more common in it than they were.
ST2 IL33 inh: IL1RL1 inhibition. 78,000 compounds, 2.3% hits. AlphaLISA ST2-Fc/biotin-IL-33 interaction, 1 h. inhibition, % for hits at 17 µM. Q01638; in the data active means inhibition above about 30%
* hit, by the source's call; i = inactive; ! = a repeat was not active.

SMILES	ST2 IL33 inh
CSc1ncc(CN2CCCC2c2nc(C(C)C)no2)cn1 (stereo not drawn)	i
COc1cccc(N2C(=O)[C@H]3C4c5ccccc5C(CO)(c5ccccc54)[C@H]3C2=O)c1	i
Cc1cccc(/C=C2\CS/C(=C\c3cccc(C)c3)C2=O)c1	55%*
Cc1ccc(-c2nnc(-c3nc(NCCCN4CCc5ccccc5C4)c4ccccc4n3)o2)cc1	i
Cc1nc2c(c(=O)[nH]1)CCN(C(=O)c1cc(-n3cccn3)ccc1Cl)C2	i
CC1=C[C@@H](CNS(=O)(=O)c2cccs2)[C@H](C(C)C)C[C@H]1CC(=O)O	i
O=C1N=c2ccc(Br)cc2=C1c1sc(=O)[nH]c1O	i
O=C(COc1ccc(Cl)cc1)N(c1ccc(F)cc1)C1C=CS(=O)(=O)C1 (stereo not drawn)	i
CCOc1ccc(N2C(=O)S/C(=C\c3ccc(OC)cc3)C2=O)cc1	i
CCCCN(CCCC)S(=O)(=O)c1cccc2nonc12	31%*
NS(=O)(=O)c1ccc(NC(=O)c2ccc(-c3ccccc3)cc2)cc1	30%*
Cc1ccccc1OCCn1cc(C=C2C(=O)N(C)C(=O)N(C)C2=O)c2ccccc21	i
CCN(CC)CCCNC(=O)c1ccc2c(c1)NC(=O)CS2	i
Cc1ccc(-n2c(SC(C)C)nc3c(c2=O)SCC3)cc1	36%*!
C=CCC1(CC=C)CCCN1C(=O)c1oc(CC)nc1C	i
COc1ccc(CCNC(=O)c2ccc(Cn3c(=O)[nH]c4ccsc4c3=O)cc2)cc1OC	i
O=C(CSc1nnc(Cc2cc(=O)[nH]c(=O)[nH]2)n1-c1ccccc1)Nc1cccc(Cl)c1	i
COc1ccccc1C1CCCN1C(=O)c1cn(Cc2cccc(Cl)c2)nn1 (stereo not drawn)	i
O=C(O)c1ccc(S(=O)(=O)c2ccc3c(c2)C(=O)N(c2nccs2)C3=O)cc1	i
CN(C)c1ccc(C(=O)Nc2nc3ccc4ccccc4c3s2)cc1	i
Cc1nn(C)c(C)c1CCC(=O)N1CCC(Oc2ncccn2)CC1	i
COc1cc(C(=O)N2CCN=C2SCc2ccccc2C)cc(OC)c1OC	i
Nc1nonc1-c1noc(COc2ccc(Cl)cc2)n1	i
COc1ccccc1/C=C1\N=C(c2cccc(I)c2)OC1=O	i
Cc1cc(OC(C)C)nc(-c2ccccc2O)n1	i
SMILES	ST2 IL33 inh
Cc1ccc2nc(-c3ccc(N)cc3O)oc2c1	34%*
COc1cccc(C2C3=C(CCCC3=O)Nc3nc(SCc4ccccc4F)[nH]c(=O)c32)c1 (stereo not drawn)	i
Cc1cnc(NCCc2nn[nH]n2)nc1N(C)C	i
CCCCOc1ccc(C(=O)N(c2ccc(C(C)C)cc2)C2C=CS(=O)(=O)C2)cc1 (stereo not drawn)	i
COc1ccc(C2=NN(CN3C(=O)C(=O)c4ccccc43)C(c3ccc(C)cc3)C2)cc1 (stereo not drawn)	43%*
Cc1cccc(N2CCC(NCCN(C)S(C)(=O)=O)CC2)c1C	i
c1cnc(-c2cc(NC3CCNCC3)nc3[nH]ccc23)nc1	41%*
COc1ccccc1NC1=CC(=NS(=O)(=O)c2ccccc2)c2ccccc2C1=O	95%*
COc1cc(Br)c(/C=C2\C(=O)N(c3cccc(Cl)c3)N=C2C)cc1OC	i
Cc1nc(-c2ccc(C(N)=O)cc2)cs1	i
COc1cccc(C2CC(c3cccs3)=NN2C(=O)CSC2CCCCC2)c1OC (stereo not drawn)	44%*
Cc1ccc2nc(COc3cccc(NC(=O)CSc4ccccc4)c3)cc(=O)n2c1	i
CCc1ccc(C2CC(c3ccc(CC)cc3)n3nc(N)nc3N2)cc1 (stereo not drawn)	i
O=C(c1ccc(Cl)cc1)N1CCC(C(=O)N2CCC(Cc3ccccc3)CC2)CC1	i
COc1ccc(-n2nc3c(c2NC(=O)COc2ccc(Cl)cc2Cl)CSC3)cc1	i
COc1cc2c(cc1OC)-c1nnc(-c3ccc(Cl)cc3)n1C(C)(C)C2	i
O=C(Nc1ccc([N+](=O)[O-])cc1Cl)c1cnc2n(c1=O)CCS2	i
O=S(=O)(c1cccc(Cl)c1)N1CCN(c2cc(-c3ccc(F)cc3)ncn2)CC1	i
O=C(NCc1cccnc1)c1cc2c(=O)oc3ccccc3c2s1	i
CCC(CC)C(=O)Nc1ccc(S(=O)(=O)Nc2cnc3ccccc3n2)cc1	i
Cc1ccccc1N1C(N)=C(C#N)C(c2ccc(F)cc2)C2=C1CCCC2=O (stereo not drawn)	i
O=S(=O)(c1ccc(Cl)cc1)N(CCCN1CCOCC1)Cc1cccs1	i
Cc1ccc2oc(-c3ccc(NC(=O)c4cccnc4)cc3O)nc2c1	i
COCC(=O)N[C@H]1CC[C@]2(C)CC[C@@H]([C@H](C)C(=O)NC3CCCCC3)[C@H](O)[C@H]2[C@@H]1C	i
